Results filed as inconclusive are left out. Calls of active or inactive are those of the source. Calls follow the shape of the dose curve; as a rule, active = well fitted curve in the direction sought with a large enough effect; inconclusive = small, poorly fitted or top-dose-only effect, or another doubt; inactive = no such curve, though single readings can be large; an effect the other way counts as inactive or inconclusive.
Experiments:
[1] = Cellular Toxicity (caspase-3) Mesangial (AID 660); settings: mesangial cells, normalized: DMSO 0%, 100 µM tamoxifen 100%; at 91.7 µM (top of the series);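 also: cells exposed to compound for 16 h before the caspase read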
Procedure, shortened: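 Human renal glomerular mesangial cells (1000/well) were treated with compounds for 16 h at 37 °C in complete medium, then caspase 3/7 activity was read by Caspase-Glo luminescence. Data were normalized to DMSO and 100 uM tamoxifen; AC50 from Hill fits.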

[2] = Cellular Toxicity (caspase-3) SK-N-SH (AID 661);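 also: 0% = DMSO basal and 100% = 10 µM staurosporine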
Procedure, shortened: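 SK-N-SH human neuroblastoma cells (1500/well) were treated with compounds for 16 hr at 37 °C in complete medium; caspase 3/7 activity was read by Caspase-Glo luminescence. AC50 came from Hill fits of data normalized to DMSO and 10 uM staurosporine.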

[3] = Cellular Toxicity (caspase-3) H-4-II-E (AID 663); settings: H-4-II-E rat hepatoma, scaled: DMSO 0%, 100 µM tamoxifen 100%; at 92.2 µM (top of the series);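 also: cells exposed to compound for 16 hr before readout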
Procedure, shortened: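 Apoptosis induction is scored as increased luminescence from caspase 3/7 substrate cleavage in rat hepatoma H-4-II-E cells exposed to compound for 16 hr. Activity is scaled between DMSO and 100 uM tamoxifen.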

[4] = Cellular Toxicity (caspase-3) Hek293 (AID 664); settings: HEK293 caspase-3 activation, DMSO = 0%, 100 µM tamoxifen = 100%; at 92.2 µM (top of the series);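 also: cells exposed to compound for 16 h at 37 °C before readout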
Procedure, shortened: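 HEK293 cells were exposed to compounds in complete medium for 16 hr at 37 °C, then caspase-3/7 activity was read by Caspase-Glo 3/7 luminescence after 20 min at room temperature. Data normalized to DMSO and 100 uM tamoxifen; AC50 from Hill fits.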

[5] = Cellular Toxicity (caspase-3) N2a (AID 665);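 also: compound exposure lasted 16 h at 37 °C before readout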
Procedure, shortened: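 Mouse N2a neuroblastoma cells (1500/well) were treated with compounds for 16 h at 37 °C, then caspase-3/7 activity was read by Caspase-Glo luminescence after 1 h at room temperature. Data were normalized to DMSO and 10 uM staurosporine; AC50 from Hill fits.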

[6] = Cellular Toxicity (caspase-3) NIH 3T3 (AID 666);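 also: 0% = DMSO basal and 100% = 100 µM tamoxifen stimulation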
Procedure, shortened: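 Mouse NIH 3T3 fibroblasts (1000 cells/well) were treated with compound for 16 hr at 37°C in complete medium; caspase-3/7 activity was read by Caspase-Glo luminescence. Normalized to DMSO and 100 uM tamoxifen; AC50 from Hill fits.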

[7] = Cellular Toxicity (caspase-3) Renal Proximal Tubule (AID 667); settings: Potency: caspase-3 activation;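 also: cells exposed to compound for 16 hours at 37 °C before detection; 0% = DMSO basal and 100% = 10 µM staurosporine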
Procedure, shortened: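 Luminescent caspase 3/7 signal from peptide-aminoluciferin cleavage measures apoptosis in freshly isolated rat kidney proximal tubule cells after 16 h compound exposure. Concentration-response data are normalized to DMSO and 10 uM staurosporine, and AC50 values come from Hill equation fits.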

[8] = target: Cytochrome P450 3A4 (Homo sapiens) (UniProt P08684); experiment: qHTS Assay for Inhibitors and Substrates of Cytochrome P450 3A4 (AID 884); also: % is scaled to controls: 0 for no effect and ±100 for the full control effect; nearly all actives have a fitted effect of over 50% in size
Cytochrome P450 3A4 (Homo sapiens), sequence (P08684 whole entry, looked up): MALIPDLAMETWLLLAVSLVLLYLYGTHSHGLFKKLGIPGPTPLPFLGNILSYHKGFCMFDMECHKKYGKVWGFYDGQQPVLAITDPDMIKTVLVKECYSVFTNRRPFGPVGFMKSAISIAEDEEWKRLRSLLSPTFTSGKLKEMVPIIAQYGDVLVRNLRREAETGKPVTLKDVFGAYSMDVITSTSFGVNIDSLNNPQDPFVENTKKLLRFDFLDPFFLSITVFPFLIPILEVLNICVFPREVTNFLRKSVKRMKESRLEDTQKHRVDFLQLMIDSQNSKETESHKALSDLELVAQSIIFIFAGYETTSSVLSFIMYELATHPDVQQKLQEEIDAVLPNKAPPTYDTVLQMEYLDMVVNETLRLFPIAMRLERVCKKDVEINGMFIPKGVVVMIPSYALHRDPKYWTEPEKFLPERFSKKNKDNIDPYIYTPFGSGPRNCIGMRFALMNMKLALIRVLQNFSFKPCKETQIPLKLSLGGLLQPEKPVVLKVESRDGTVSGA
Procedure, shortened: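 20 nM human CYP3A4 with 25 uM Luciferin-PPXE (at KM) in 200 mM KPO4, preincubated 10 min with compound; NADPH regeneration started a 60 min RT reaction. Luciferin detected by luminescence, normalized to 57 uM ketoconazole as full inhibition.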

[9] = Cell Viability - LYMP2-001 (AID 921);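 also: cells exposed to compound for 24 h at 37 °C; 0% = DMSO only and full inhibition = tetraoctylammonium bromide control wells; nearly all actives have a fitted effect of over 70% in size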
Procedure, shortened: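 CellTiter-Glo luminescence (intracellular ATP) after 24 hr compound exposure at 37 C, 2500 lymphoblastoid cells/well in complete medium. AC50 fitted with standard Hill equation; tetraoctylammonium bromide positive control.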

O=Cc1ccc(Cl)cc1
inactive: caspase-3 activation [1] 0.65% | outcome [2] | caspase-3 activation [3] 0.113% | caspase-3 activation [4] 2% | outcome [5] | outcome [6] | Potency [7] | Potency [8] | Potency [9]

CC/C=C/C#N
inactive: caspase-3 activation [1] -0.969% | outcome [2] | caspase-3 activation [3] 0.211% | caspase-3 activation [4] 1.85% | outcome [5] | outcome [6] | Potency [7] | Potency [8] | Potency [9]

O=C(O)CNC(=O)c1ccc([N+](=O)[O-])cc1
inactive: caspase-3 activation [1] -0.679% | outcome [2] | caspase-3 activation [3] 0.8% | caspase-3 activation [4] -2.43% | outcome [5] | outcome [6] | Potency [7] | Potency [8] | Potency [9]

CCOc1ccccc1N
inactive: caspase-3 activation [1] 1.9% | outcome [2] | caspase-3 activation [3] -0.577% | caspase-3 activation [4] -1.95% | outcome [5] | outcome [6] | Potency [7] | Potency [8] | Potency [9]

CCOC(C)(C)C
inactive: caspase-3 activation [1] -0.979% | outcome [2] | caspase-3 activation [3] -0.707% | caspase-3 activation [4] 1.78% | outcome [5] | outcome [6] | Potency [7] | Potency [8] | Potency [9]

C/C=C(/C)C#N
inactive: caspase-3 activation [1] -0.503% | outcome [2] | caspase-3 activation [3] 0.589% | caspase-3 activation [4] 0.51% | outcome [5] | outcome [6] | Potency [7] | Potency [8] | Potency [9]

N#CC1(O)CCCCC1
inactive: caspase-3 activation [1] 0.158% | outcome [2] | caspase-3 activation [3] -0.143% | caspase-3 activation [4] 1.67% | outcome [5] | outcome [6] | Potency [7] | Potency [8] | Potency [9]

CC(C)(C)c1ccc(OCC2CO2)cc1 (stereo not drawn)
inactive: caspase-3 activation [1] 1.34% | outcome [2] | caspase-3 activation [3] 0.475% | caspase-3 activation [4] -2.1% | outcome [5] | outcome [6] | Potency [7] | Potency [8] | Potency [9]

CCOCC(=O)O
inactive: caspase-3 activation [1] 1.49% | outcome [2] | caspase-3 activation [3] 0.681% | caspase-3 activation [4] 1% | outcome [5] | outcome [6] | Potency [7] | Potency [8] | Potency [9]

Cc1ccc(C)c(N)c1
inactive: caspase-3 activation [1] 1.89% | outcome [2] | caspase-3 activation [3] 3.4% | caspase-3 activation [4] 3.4% | outcome [5] | outcome [6] | Potency [7] | Potency [8] | Potency [9]

O=C(O)c1ccccc1Cl
inactive: caspase-3 activation [1] -0.834% | outcome [2] | caspase-3 activation [3] 0.73% | caspase-3 activation [4] -0.14% | outcome [5] | outcome [6] | Potency [7] | Potency [8] | Potency [9]

O=C(O)/C=C/C(=O)O
inactive: caspase-3 activation [1] -0.622% | outcome [2] | caspase-3 activation [3] 1.4% | caspase-3 activation [4] -1.62% | outcome [5] | outcome [6] | Potency [7] | Potency [8] | Potency [9]

Cc1ccc2ccccc2c1[N+](=O)[O-]
inactive: caspase-3 activation [1] 0.0968% | outcome [2] | caspase-3 activation [3] -1.44% | caspase-3 activation [4] -2.81% | outcome [5] | outcome [6] | Potency [7] | Potency [8] | Potency [9]

BrC/C=C/CBr
inactive: caspase-3 activation [1] -0.978% | outcome [2] | caspase-3 activation [3] 0.954% | caspase-3 activation [4] 2.1% | outcome [5] | outcome [6] | Potency [7] | Potency [8] | Potency [9]

CSc1ccc(C=O)cc1
inactive: caspase-3 activation [1] -0.251% | outcome [2] | caspase-3 activation [3] 2.78% | caspase-3 activation [4] 0.206% | outcome [5] | outcome [6] | Potency [7] | Potency [8] | Potency [9]

CC(=O)c1ccc([N+](=O)[O-])cc1
inactive: caspase-3 activation [1] -0.175% | outcome [2] | caspase-3 activation [3] 0.949% | caspase-3 activation [4] -0.704% | outcome [5] | outcome [6] | Potency [7] | Potency [8] | Potency [9]

C=CCOC(=O)CCCCCCCC
inactive: caspase-3 activation [1] 0.626% | outcome [2] | caspase-3 activation [3] -0.694% | caspase-3 activation [4] 1.74% | outcome [5] | outcome [6] | Potency [7] | Potency [8] | Potency [9]

Cc1ccc(C#N)cc1
inactive: caspase-3 activation [1] -0.175% | outcome [2] | caspase-3 activation [3] 0.0504% | caspase-3 activation [4] 0.103% | outcome [5] | outcome [6] | Potency [7] | Potency [8] | Potency [9]

CCC(C)(C)C
inactive: caspase-3 activation [1] 0.949% | outcome [2] | caspase-3 activation [3] -0.587% | caspase-3 activation [4] -1.96% | outcome [5] | outcome [6] | Potency [7] | Potency [8] | Potency [9]

NC(=O)c1cccc([N+](=O)[O-])c1
inactive: caspase-3 activation [1] 0.906% | outcome [2] | caspase-3 activation [3] -1.74% | caspase-3 activation [4] 2% | outcome [5] | outcome [6] | Potency [7] | Potency [8] | Potency [9]

NC(N)=S
inactive: caspase-3 activation [1] -0.0158% | outcome [2] | caspase-3 activation [3] 1.67% | caspase-3 activation [4] -1.2% | outcome [5] | outcome [6] | Potency [7] | Potency [8] | Potency [9]

c1ccsc1
inactive: caspase-3 activation [1] -0.223% | outcome [2] | caspase-3 activation [3] 0.78% | caspase-3 activation [4] -0.842% | outcome [5] | outcome [6] | Potency [7] | Potency [8] | Potency [9]
